These results are taken from PubChem BioAssay.

By AC50 is commonly meant the concentration at which the activity in the assay is half-maximal. The term inhibition denotes the change of the read-out against control, counted positive when it falls.

Assay [1] can be described thus: rescue of PC12 cells from polyQ htt toxicity – LDH release (AID 1610). As to conditions: PC12 mutant huntingtin toxicity, final LDH at 4 uM, stronger effect = lower value.
Assay [2] in a line: chitosan synthesis blockers in C. neoformans – flow cytometry, Cibacron Brilliant Red staining (AID 1347148; call rule not given here;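 note: compound exposure lasted three days at 37 degrees C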). As to conditions: Cryptococcus neoformans chitosan, stronger effect = lower value; at 10 µM unless noted.
Assay [3] is described as follows: viability loss in pontine glioma line – cell-based, SU-DIPG-XIII, MIPE5.0, CellTiter-Glo, qHTS, dose response (AID 1347064; cut-off not given, nearly all actives have AC50 up to about 23 µM;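 for AC50: cells exposed to compound for 48 hours before the viability read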). Particulars: CellTiter-Glo ATP luminescence. A general note: ATP-based viability assays read luminescence as a measure of living cells.
A short description of assay [4]: glutamate excitotoxicity neuroprotectants – cell-based, TUNEL DNA degradation staining, MNGlu (AID 1594; call rule not given here). Particulars: motor neurons, glutamate-induced death, at 1 µM, stronger effect = higher value.
Assay [5] is described as follows: viability loss in pontine glioma line – cell-based, SU-DIPG-XXV, MIPE5.0, CellTiter-Glo, qHTS, dose response (AID 1347065; cut-off not given, nearly all actives have AC50 up to about 26 µM;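 note: cells exposed to compound for 48 hours before ATP readout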). Particulars: CellTiter-Glo ATP luminescence.
Assay [6] deals with Calcium-dependent protein kinase 1 (Plasmodium falciparum (isolate 3D7)) (UniProt P62344). Nature of the assay: PfCDPK1 kinase inhibitors, biochemical, TCAMS library (AID 1159585; cut-off not given, nearly all actives have IC50 up to about 0.98 µM;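 note: inhibitors leave more ATP so luminescence rises with inhibition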). As to conditions: recombinant PfCDPK1, Kinase-Glo ATP depletion luminescence.
For assay [7], the target named is Plasmodium falciparum protein kinase 6 (PK6, PF3D7_1337100) (UniProt Q8IDW1). Nature of the assay: PfPK6 kinase inhibitors, biochemical, TCAMS library (AID 1159586; call rule not given here). As to conditions: recombinant PfPK6, Kinase-Glo ATP depletion luminescence. A general note: Kinase-Glo measures the ATP left after a reaction by luminescence.
The target in assay [8] is Protein kinase 7 (PK7), Plasmodium falciparum 3D7 (PF3D7_0213400) (UniProt Q7YTF7). Nature of the assay: inhibition of Plasmodium PK7 catalytic activity – biochemical, TCAMS antimalarial set, Kinase-Glo luminescence (AID 1159587; call rule not given here). As to conditions: recombinant PfPK7, Kinase-Glo ATP depletion luminescence.
Assay [9] is described as follows: compounds altering HSF1 focus formation in cells – imaging, Selleck Cancer Library (AID 1347162; in the data active = plate-normalised HSF1 focus index below about 0.46). As to conditions: human cells, HSF1 nuclear foci imaging, at 10 µM; SSMD: measured here: HSF1 foci SSMD mean; cell count: measured here: cell number; plate-normalised HSF1 focus index: stronger effect = lower value.
Assay [10] is described as follows: growth inhibition, single agents and combos, LFS_MB_1R, cell-based, cisplatin or BGB combos, synergistic combos for chromothripsis tumors (AID 1671452).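 Note: cells exposed for 96 hours before readout.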 As to conditions: LFS_MB_1R medulloblastoma cells, stronger effect = higher value.
Assay [11] can be described thus: growth inhibition, single agents and combos, CRL2098, cell-based, BGB or cisplatin IC20 combos, synergistic combos for chromothripsis tumors (AID 1671454).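 Note: cells exposed for 96 h before readout; 0% = vehicle DMSO and 100% = killing by high DMSO.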 Particulars: CRL2098 osteosarcoma cells, drug combinations, stronger effect = higher value.
Assay [12] is described as follows: growth inhibition, single agents and combos, HD-MB03, cell-based, BGB or cisplatin IC20 combos, synergistic combos for chromothripsis tumors (AID 1671455; in the data active = inhibition above about 83%;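 note: 0% = vehicle DMSO and 100% = high DMSO as cytotoxic control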). As to conditions: HD-MB03 medulloblastoma cells, stronger effect = higher value.
Assay [13] in a line: growth inhibition, single agents and combos, UWB1.289, cell-based, BGB or cisplatin combos, synergistic combos for chromothripsis tumors (AID 1671456).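 Note: cells exposed to compound for four days; 0% = vehicle DMSO and 100% = killing by high DMSO.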 Particulars: UWB1.289 ovarian carcinoma cells, stronger effect = higher value.
Assay [14] can be described thus: growth inhibition, single agents and combos, LFS_MB_2R, cell-based, cisplatin combos, synergistic combos for chromothripsis tumors (AID 1671457).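 Note: cells exposed to compound for four days before readout.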 Particulars: LFS_MB_2R medulloblastoma cells, stronger effect = higher value.
Assay [15] can be described thus: growth inhibition, MDA-MB-436, cell-based, BGB or cisplatin combos, synergistic combos for chromothripsis tumors (AID 1671458; call rule not given here;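 note: cells exposed for 96 hours; 0% = vehicle DMSO and 100% = killing by high DMSO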). Particulars: MDA-MB-436 breast carcinoma growth inhibition, drug combinations, stronger effect = higher value.
Assay [16] is described as follows: UWB1.289_BRCA1 ovarian cancer growth, cell-based, BGB or cisplatin combinations (AID 1671459). As to conditions: UWB1.289 BRCA1 ovarian carcinoma, drug combinations, stronger effect = higher value.
A short description of assay [17]: drug combination toxicity in non-malignant astrocytes – cell-based, BGB or cisplatin IC20 combos, cytotoxicity control for chromothriptic childhood tumor combination screen (AID 1671460).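 Note: cells exposed to compounds for 96 hours before viability readout; 0% = vehicle and 100% = killing control.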 Particulars: Human astrocytes, viability inhibition, drug combinations, at 0.5 µM, stronger effect = higher value.
The nature of assay [18]: BT084 cell growth, single and combined drugs, ICGC_MB145, cisplatin and BGB IC40 combos (AID 1671461).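 Note: cells exposed to drugs for 96 hours; 0% = vehicle DMSO and 100% = high DMSO full killing control.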 Particulars: BT084 medulloblastoma cells, drug combinations, stronger effect = higher value.
Assay [19] can be described thus: RCMB18 cell growth, single agent and combined, cisplatin and BGB IC40 combos (AID 1671462).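 Note: cells exposed to compound for four days.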 As to conditions: RCMB18 medulloblastoma cells, stronger effect = higher value.
Assay [20] can be described thus: CRL1545 cell growth, single agent and combined, cisplatin and BGB IC20 combos (AID 1671464).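 Note: cells exposed to compound for 96 hours before readout; 0% = vehicle DMSO and 100% = high DMSO killing control.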 As to conditions: CRL1545 osteosarcoma cells, stronger effect = higher value.
Setting [21] is: measured here: combination with cisplatin, at 0.5 µM.
Where [22] appears, read: measured here: combination with cisplatin, at 5 µM.

Molecules are shown by their SMILES. Values joined by “and” are separate entries in the source; they are usually repeats but may differ in a detail not shown here. Equal values may be shown once. Records with an inconclusive call do not appear. For part of these data: Measured potencies and affinities stand elsewhere. Active and inactive are the calls of the source. Cut-off read from the data, not from the text of the source, unless noted: active = inhibition above about 80%; inactive = the rest.

Calcium-dependent protein kinase 1 (Plasmodium falciparum (isolate 3D7)), sequence (P62344 whole entry, looked up): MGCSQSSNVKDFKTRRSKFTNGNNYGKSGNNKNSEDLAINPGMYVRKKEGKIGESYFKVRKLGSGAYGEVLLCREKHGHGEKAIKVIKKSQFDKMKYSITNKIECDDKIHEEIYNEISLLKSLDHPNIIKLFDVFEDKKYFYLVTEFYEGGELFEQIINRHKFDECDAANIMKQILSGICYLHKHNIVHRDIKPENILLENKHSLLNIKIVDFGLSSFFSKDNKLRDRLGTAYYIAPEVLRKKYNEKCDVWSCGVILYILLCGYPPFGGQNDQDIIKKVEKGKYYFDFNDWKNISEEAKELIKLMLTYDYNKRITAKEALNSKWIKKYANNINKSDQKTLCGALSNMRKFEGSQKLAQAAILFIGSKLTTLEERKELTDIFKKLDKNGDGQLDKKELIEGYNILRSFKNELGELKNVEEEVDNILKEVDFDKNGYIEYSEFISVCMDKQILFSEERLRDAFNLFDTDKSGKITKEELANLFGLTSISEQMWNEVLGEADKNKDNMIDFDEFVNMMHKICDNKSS
Plasmodium falciparum protein kinase 6 (PK6, PF3D7_1337100), sequence (Q8IDW1 1-305): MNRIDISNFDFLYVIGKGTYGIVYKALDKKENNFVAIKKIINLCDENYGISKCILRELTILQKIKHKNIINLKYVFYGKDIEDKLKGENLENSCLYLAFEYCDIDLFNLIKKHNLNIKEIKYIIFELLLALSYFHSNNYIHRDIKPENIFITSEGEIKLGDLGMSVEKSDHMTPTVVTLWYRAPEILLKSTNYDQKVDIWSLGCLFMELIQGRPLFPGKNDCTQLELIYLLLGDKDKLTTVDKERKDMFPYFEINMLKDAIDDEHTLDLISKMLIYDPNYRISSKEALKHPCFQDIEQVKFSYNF
Protein kinase 7 (PK7), Plasmodium falciparum 3D7 (PF3D7_0213400), sequence (Q7YTF7 1-343): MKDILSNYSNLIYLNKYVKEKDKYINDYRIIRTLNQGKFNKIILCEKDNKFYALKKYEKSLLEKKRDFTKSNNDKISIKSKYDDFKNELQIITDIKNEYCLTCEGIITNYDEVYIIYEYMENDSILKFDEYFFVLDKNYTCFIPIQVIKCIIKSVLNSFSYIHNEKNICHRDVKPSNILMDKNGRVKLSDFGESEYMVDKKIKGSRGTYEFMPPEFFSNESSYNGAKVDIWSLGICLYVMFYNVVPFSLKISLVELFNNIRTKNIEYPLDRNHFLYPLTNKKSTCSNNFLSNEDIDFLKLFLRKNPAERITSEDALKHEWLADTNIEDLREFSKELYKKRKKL

For `O=c1[nH]c2ccccc2n1C1CCN(CCCC(c2ccc(F)cc2)c2ccc(F)cc2)CC1`, the normalised LDH release in assay [1] stood at 0.918. Also, the fold fluorescence in assay [2] is 5.15 [at 108.3 µM] (inactive).
Molecule `CN(C)[C@@H]1C(=O)C(C(N)=O)=C(O)[C@@]2(O)C(=O)C3=C(O)c4c(O)cccc4[C@@](C)(O)[C@H]3[C@H](O)[C@@H]12` showed a normalised LDH release in [1] of 0.818. The molecule was called inactive in assay [3].
For `CC(CCc1ccccc1)NC(C)C(O)c1ccc(O)cc1` (stereo not given), the protection in assay [4] is 40% (active).
Regarding `C=C(C)[C@H]1Cc2c(ccc3c2O[C@@H]2COc4cc(OC)c(OC)cc4[C@@H]2C3=O)O1`, the AC50 in [3] was 8.33 µM (active); in assay [5], 1.18 µM (active).
In the case of `C[C@@H]1C[C@@H]([C@H](O)CC2CC(=O)NC(=O)C2)C(=O)[C@@H](C)C1`, the normalised LDH release in assay [1] was determined as 0.469. In addition, the outcome in assay [6], in [7] and in assay [8] was inactive. Besides, the AC50 in assay [5] was 0.372 µM (active). Also, the fold fluorescence in [2] was 9.32 [at 177.7 µM] (inactive).
For the molecule `CN1C(=O)CCS(=O)(=O)C1c1ccc(Cl)cc1` (stereo not given), the result in assay [3] was inactive.
On to `O=P1(N(CCCl)CCCl)NCCCO1` (stereo not given), for which the molecule was classed as inactive in [3]. Also, the SSMD in assay [9] stood at 1.32. The cell count in [9] came to 7410. Also, the plate-normalised HSF1 focus index in assay [9] is 1.05 (inactive). The inhibition in [10] (at 0.5 µM) is -27.2% (inactive) and -18.7% (inactive); in assay [10] (measured here: combination with BGB IC40, at 0.05 µM), -28.1% and -17.9%; in assay [10] (setting [21]), -62% and -22.2%; in assay [10] (setting [22]), -58.8% and -8.04%; in assay [11] (at 0.5 µM), -64.7% (inactive) and -26.3% (inactive); in assay [11] (measured here: combination with BGB at IC20, at 0.5 µM), -52.1% and -36.9%. In addition, the inhibition was -105% and -14.6% in assay [11] (measured here: combination with cisplatin at IC20, at 0.5 µM); -15.6% (inactive) and -8.72% (inactive) in assay [12] (at 0.5 µM); -13.1% and -5.67% in assay [12] (measured here: combo with BGB at IC20, at 0.5 µM); -23.9% and -12.6% in [12] (measured here: combo with cisplatin at IC20, at 0.5 µM); -11% (inactive) and -0.72% (inactive) in assay [13] (at 0.5 µM); 0.467% and -11.6% in assay [13] (measured here: inhibition with BGB combination, at 0.05 µM). The inhibition in assay [13] (measured here: inhibition with cisplatin combination, at 0.05 µM) is -17.5% and -3.57%; in assay [14] (at 0.5 µM) it was -8.87% (inactive) and -10.9% (inactive); in assay [14] (setting [21]), -12.2% and -3.73%; in [14] (setting [22]), -12% and -15.2%; in assay [15] (at 0.5 µM) it was -6.84% (inactive) and -18.8% (inactive); in assay [15] (measured here: BGB combination, at 0.5 µM) it was -4.29% and -16.7%. Moreover, the inhibition in assay [15] (measured here: BGB combination, at 5 µM) was -11.8% and -7.83%; in [15] (measured here: cisplatin combination, at 0.5 µM), -1.92% and -34.6%; in assay [15] (measured here: cisplatin combination, at 5 µM), -42.1% and -18.1%; in [16] (BGB combination, concentration series, at 5 µM) it was -8.88% and 6.63%; in [16] (at 0.5 µM), -10.4% (inactive) and -3.19% (inactive); in assay [16] (cisplatin combination, concentration series, at 5 µM), -43.5% and 10.9%. Besides, the inhibition was 1.59% (inactive) and 8.63% (inactive) in assay [17]; 0.13% and 3.09% in assay [17] (measured here: combo with BGB IC20); 6.54% and 14.4% in assay [17] (measured here: combo with cisplatin IC20); -9.95% (inactive) and -11.7% (inactive) in [18] (at 0.5 µM); -36.8% and -12% in assay [18] (cisplatin combination, at 0.5 µM); -1.57% and -57.3% in assay [18] (cisplatin combination, at 5 µM). In addition, the inhibition in [18] (measured here: BGB IC40 combination 0.05 uM, at 0.05 µM) is -19.2% and 1.38%; in assay [18] (single agent, at 5 µM) it was -9.56% and -21.4%; in assay [19] (at 0.5 µM) it was -4.96% (inactive) and -6.79% (inactive); in [19] (cisplatin combo, at 5 µM), -39% and 8.55%; in assay [19] (measured here: BGB IC40 combination, at 0.05 µM) it was -12.6% and 10%; in assay [19] (setting [21]) it was -20.8% and 7.02%. In addition, the inhibition in assay [19] (single agent, at 5 µM) is -6.86% and -4.77%; in assay [20] (at 0.5 µM) it was -20.8% (inactive) and -21.4% (inactive); in assay [20] (measured here: with BGB IC20 combination, at 0.5 µM), -33.7% and 3.63%; in [20] (measured here: with cisplatin IC20 combination, at 0.5 µM) it was -16.2% and -34%; in assay [20] (single agent, at 0.05 µM), -25% and -2.49%; in assay [20] (single agent, at 5 µM) it was 10.9% and -41%.
